Source: PubChem (Broad Institute)
STK33 kin inh – STK33 kinase inhibitors, primary screen, biochemical, luminescence, ADP-Glo, MBP substrate; inhibition, % at 12.5 µM; actives 0.44% (n = 27,000); AID 2322, 2010; in the data active = inhibition above about 20%; inconclusive = no clear call, values can overlap the other calls
Target sequence (Q9BYT3 whole entry, looked up): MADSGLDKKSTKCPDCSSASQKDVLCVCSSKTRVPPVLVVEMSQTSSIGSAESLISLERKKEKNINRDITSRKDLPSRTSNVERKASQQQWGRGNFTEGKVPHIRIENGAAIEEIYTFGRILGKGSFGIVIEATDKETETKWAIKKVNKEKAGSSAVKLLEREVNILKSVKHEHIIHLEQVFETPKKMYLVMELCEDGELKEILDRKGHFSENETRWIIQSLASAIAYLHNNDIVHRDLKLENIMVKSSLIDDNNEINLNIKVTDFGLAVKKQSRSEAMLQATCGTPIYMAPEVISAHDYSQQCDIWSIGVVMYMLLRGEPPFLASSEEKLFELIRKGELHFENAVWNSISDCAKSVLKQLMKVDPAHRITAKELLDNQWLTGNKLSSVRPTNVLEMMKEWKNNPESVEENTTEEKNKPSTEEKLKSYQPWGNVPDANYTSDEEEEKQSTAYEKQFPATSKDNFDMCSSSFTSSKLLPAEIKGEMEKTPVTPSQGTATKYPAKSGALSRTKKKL
mut p53 react – mutant p53 pathway re-activators, primary screen, cell-based, SW480, luciferase, single point, HTS | actives 1.5% (n = 28,000) | SW480 PUMA-promoter luciferase, p53 mutant reactivation | activation, % at 9.98 µM; in the data active = activation above about 52%; inconclusive = no clear call, values can overlap the other calls
NOMO-1 viab – NOMO-1 AML cell viability reduction, primary screen, STK33 inhibitor project, CellTiter-Glo luminescence | NOMO-1 AML viability, 72 h | inhibition, % (no concentration beside the values) | actives 7.5% (n = 37,000) | AID 2330, 2010; in the data active = inhibition above about 80%; inconclusive = no clear call, values can overlap the other calls
ID4 SMM – binders of human ID4 protein, primary screen, biochemical, small molecule microarray, single point. DNA-binding protein inhibitor ID-4 (Homo sapiens), P47928. Flag-ID4 binding, fluorescence F/B. calls only. actives 1.2% (n = 31,000); call rule not given here;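 also: a binder raises fluorescence above local background on the spot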
Target sequence (P47928 whole entry, looked up): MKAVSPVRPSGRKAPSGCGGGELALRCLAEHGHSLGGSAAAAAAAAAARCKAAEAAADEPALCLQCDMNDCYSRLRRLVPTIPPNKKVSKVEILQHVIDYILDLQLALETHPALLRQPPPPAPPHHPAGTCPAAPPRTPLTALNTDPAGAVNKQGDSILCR
Of the large screens only hits and unclear results are named; the others gave an inactive call. The full list was thinned out, with hits kept by preference.

CN1N=C(c2coc3ccccc23)CC1(O)C(F)(F)F (stereo unspecified)	mut p53 react 73 (no result: STK33 kin inh, NOMO-1 viab)
OCC1OC(n2cnc3c(NC4CCCC4)ncnc32)C(O)C1O (stereo unspecified)	none (no result: STK33 kin inh, NOMO-1 viab)
Cc1ccc(S(=O)(=O)N(C)C[C@H]2Oc3c(NS(=O)(=O)c4cn(C)cn4)cccc3C(=O)N([C@@H](C)CO)C[C@@H]2C)cc1	none (no result: STK33 kin inh, mut p53 react, ID4 SMM)
COc1cccc2c(=O)c(CCC(=O)O)c(C)[nH]c12	none
C[C@H](CO)N1C[C@H](C)[C@@H](CN(C)Cc2ccc(-c3ccccc3)cc2)Oc2ccc(NC(=O)Nc3ccc(C(F)(F)F)cc3)cc2C1=O	NOMO-1 viab 122 (no result: STK33 kin inh, mut p53 react, ID4 SMM)
CS(=O)c1sc(C(=O)OCc2ccccc2)c2c1C(=O)CC(C)(C)C2 (stereo unspecified)	NOMO-1 viab 116 (no result: STK33 kin inh, mut p53 react, ID4 SMM)
C=C1C(=O)O[C@H]2C1CCC(=C)[C@@H]1C[C@H](OC(=O)C=C(C)C)C(=C)[C@@H]12 (stereo partly specified)	NOMO-1 viab 96 (no result: ID4 SMM)
COc1ccc(-c2nn(-c3ccccc3)cc2C(=O)NCC(=O)c2ccccc2)cc1OC	none
CN(C)CCCCNC(=O)[C@@H]1C[C@@H]2C(=O)NCC(=O)N2[C@@H]1c1ccc(O)cc1	none (no result: mut p53 react, NOMO-1 viab)
C[C@H]1CN([C@@H](C)CO)C(=O)c2cc(NC(=O)Nc3ccc(C(F)(F)F)cc3)ccc2O[C@H]1CN(C)Cc1ccc2c(c1)OCO2	NOMO-1 viab 106 (no result: mut p53 react, ID4 SMM)
COc1ccc(OCC(=O)Nc2cccc(-c3nnc4c5ccccc5c(C)nn34)c2)cc1	mut p53 react 101
Cc1ccc(N(C(C)C(=O)Nc2ccc(Br)c(C)c2)S(C)(=O)=O)cc1 (stereo unspecified)	none
C[C@@H]1CN([C@H](C)CO)C(=O)c2cc(NC(=O)Nc3ccccc3)ccc2O[C@@H]1CN(C)Cc1ccc(C(F)(F)F)cc1	none (no result: mut p53 react, ID4 SMM)
O=C1CCC(=O)N1CNc1cccc(Cl)c1	none (no result: STK33 kin inh, mut p53 react, ID4 SMM)
COc1ccc(S(=O)(=O)N(C)C[C@@H]2Oc3c(cccc3N(C)C)C(=O)N([C@H](C)CO)C[C@@H]2C)cc1	none (no result: STK33 kin inh, mut p53 react, ID4 SMM)
C[C@@H]1CN([C@H](C)CO)C(=O)c2cccc(NC(=O)c3ccc(-c4nccs4)cc3)c2O[C@@H]1CN(C)Cc1ccc(-c2ccccc2)cc1	none (no result: STK33 kin inh, mut p53 react, ID4 SMM)
O=S(=O)(NCC(O)Cn1c2ccc(Cl)cc2c2cc(Cl)ccc21)c1ccccc1 (stereo unspecified)	NOMO-1 viab 113
COc1ccc(OCC(=O)Nc2ccc(OC)cc2[N+](=O)[O-])cc1	mut p53 react 98.0
C[C@@H]1CN([C@H](C)CO)C(=O)Cc2cc(NC(=O)CCC(F)(F)F)ccc2O[C@@H]1CN(C)Cc1ccc(Oc2ccccc2)cc1	NOMO-1 viab 83.6 (no result: mut p53 react, ID4 SMM)
C[C@H](CO)N1C[C@H](C)[C@H](CN(C)Cc2ccncc2)Oc2ccc(NC(=O)Cc3ccccc3)cc2C1=O	NOMO-1 viab 98.1 (no result: STK33 kin inh, mut p53 react, ID4 SMM)
N#Cc1cc2c(nc1SCCS(=O)(=O)c1nc3ccccc3s1)CCCC2	NOMO-1 viab 111.8
C[C@H](CO)N1C[C@H](C)[C@H](CN(C)Cc2ccc(Cl)c(Cl)c2)Oc2ccc(NS(=O)(=O)c3ccc(Cl)cc3)cc2C1=O	none (no result: mut p53 react, ID4 SMM)
C[C@H]1CN([C@@H](C)CO)C(=O)c2cc(NC(=O)c3ccncc3)ccc2O[C@H]1CN(C)Cc1ccccc1	none (no result: STK33 kin inh, mut p53 react, ID4 SMM)
Cc1ccc(S(=O)(=O)Nc2ccc3c(c2)C(=O)N([C@H](C)CO)C[C@H](C)[C@H](CN(C)S(=O)(=O)c2ccccc2)OCCCC[C@@H](C)O3)cc1	NOMO-1 viab 91 (no result: mut p53 react, ID4 SMM)
Cc1ccc(S(=O)(=O)Nc2ccc3c(c2)C(=O)N([C@H](C)CO)C[C@H](C)[C@@H](CN(C)Cc2ccc(C(=O)O)cc2)OCCCC[C@@H](C)O3)cc1	none (no result: mut p53 react, ID4 SMM)
CCN1/C(=C/C2=CC(=O)CC(C)(C)C2)Sc2ccccc21	NOMO-1 viab 113.2 (no result: STK33 kin inh, mut p53 react, ID4 SMM)
CNC[C@H]1Oc2ccc(NC(=O)Cc3cn(C)c4ccccc34)cc2CC(=O)N([C@@H](C)CO)C[C@H]1C	ID4 SMM active (no result: STK33 kin inh)
C[C@@H]1CCCCO[C@H](CN(C)C(=O)Nc2cccc3ccccc23)[C@@H](C)CN([C@H](C)CO)C(=O)c2cc(NS(=O)(=O)c3ccccc3)ccc2O1	none (no result: mut p53 react, ID4 SMM)
O=C(CSc1ncnc2sc(-c3ccccc3)cc12)NC1CCCCC1	NOMO-1 viab 103.9
C[C@H](CO)N1C[C@H](C)[C@@H](CN(C)C(=O)c2ccncc2)OCCCC[C@H](C)Oc2ccc(N(C)C)cc2C1=O	none (no result: STK33 kin inh, NOMO-1 viab)
C[C@@H]1CCCCO[C@H](CN(C)Cc2ccccc2)[C@H](C)CN([C@H](C)CO)C(=O)c2cc(NC(=O)CCC(F)(F)F)ccc2O1	none (no result: STK33 kin inh, NOMO-1 viab)
Cc1cc(O)c(C)c2c1Oc1c(C)c(O)cc(C)c1C(=O)O2	STK33 kin inh 23 (no result: mut p53 react)
C[C@@H]1CN([C@H](C)CO)C(=O)c2cc(NC(=O)Nc3ccc(C(F)(F)F)cc3)ccc2O[C@H]1CN(C)Cc1ccc2c(c1)OCO2	none (no result: STK33 kin inh, mut p53 react, ID4 SMM)
Cc1csc2sc(-c3ccnc(SCc4ccccc4)n3)c(C)c12	none (no result: mut p53 react, ID4 SMM)
Cc1[nH]n2c(=O)c3c(nc2c1-c1ccccc1)CCC3	NOMO-1 viab 106 (no result: STK33 kin inh, mut p53 react, ID4 SMM)
NCCCCCCNC(=O)[C@@H]1C[C@@H]2C(=O)NCC(=O)N2[C@@H]1c1ccc(O)cc1	ID4 SMM active (no result: STK33 kin inh, mut p53 react, NOMO-1 viab)
CN(C)c1nc(N)nc(CSc2ncc(Cl)cc2Cl)n1	mut p53 react 62.2
C[C@@H]1CN([C@@H](C)CO)C(=O)c2cc(NS(=O)(=O)c3ccc(Cl)cc3)ccc2O[C@@H]1CN(C)Cc1ccc(Cl)c(Cl)c1	NOMO-1 viab 116 (no result: STK33 kin inh, mut p53 react, ID4 SMM)
C[C@@H]1CN([C@H](C)CO)C(=O)c2cc(NC(=O)Nc3ccc(C(F)(F)F)cc3)ccc2O[C@H]1CN(C)Cc1ccc(-c2ccccc2)cc1	NOMO-1 viab 126 (no result: STK33 kin inh, mut p53 react, ID4 SMM)
COc1ccc(S(=O)(=O)N(C)C[C@@H]2Oc3c(NC(=O)c4nc5ccccc5s4)cccc3C(=O)N([C@@H](C)CO)C[C@@H]2C)cc1	none (no result: STK33 kin inh, mut p53 react, ID4 SMM)
CN(C)Cc1ccc(C(=O)Oc2ccc(C(C)(C)C)cc2)cc1	NOMO-1 viab 114.6 (no result: STK33 kin inh, mut p53 react, ID4 SMM)
C[C@H]1CN([C@@H](C)CO)C(=O)c2cc(-c3ccccc3F)cnc2O[C@H]1CN(C)Cc1ccccc1F	none (no result: STK33 kin inh, mut p53 react, NOMO-1 viab)
CNc1ccccc1C(=O)OC1OC(C)C(O)C(O)C1O (stereo unspecified)	ID4 SMM active
C[C@@H]1CN([C@H](C)CO)C(=O)c2cccc(NC(=O)c3ccc(-c4nccs4)cc3)c2O[C@H]1CN(C)Cc1ccc(C(F)(F)F)cc1	NOMO-1 viab 84.0 (no result: STK33 kin inh, ID4 SMM)
Cn1c(SCC(=O)Nc2cccc(F)c2)nnc1-c1cc2ccccc2o1	none
C[C@@H]1CN([C@@H](C)CO)C(=O)c2cc(NC(=O)Nc3ccc(C(F)(F)F)cc3)ccc2O[C@H]1CN(C)Cc1ccc(-c2ccccc2)cc1	NOMO-1 viab 118 (no result: STK33 kin inh, mut p53 react, ID4 SMM)
C[C@H](CO)N1C[C@H](C)[C@H](CN(C)C(=O)NC2CCCCC2)Oc2c(NS(=O)(=O)c3ccc(Cl)cc3)cccc2C1=O	NOMO-1 viab 87.7 (no result: STK33 kin inh, mut p53 react, ID4 SMM)
C[C@H]1CN([C@@H](C)CO)C(=O)c2cc(C#CC(C)(C)O)cnc2O[C@H]1CN(C)Cc1cccc(F)c1	none (no result: STK33 kin inh, NOMO-1 viab)
Oc1ccccc1CNCc1ccccn1	NOMO-1 viab 115.4 (no result: STK33 kin inh, mut p53 react, ID4 SMM)
C[C@H](CO)N1C[C@H](C)[C@@H](CN(C)C(=O)Nc2ccc(C(F)(F)F)cc2)Oc2c(NC(=O)c3ccc(-c4nccs4)cc3)cccc2C1=O	none (no result: STK33 kin inh, mut p53 react, ID4 SMM)
C[C@@H]1CCCCO[C@H](CN(C)CC2CCCCC2)[C@@H](C)CN([C@H](C)CO)C(=O)c2cc(NS(=O)(=O)c3ccc(Cl)cc3)ccc2O1	NOMO-1 viab inconclusive (no result: mut p53 react, ID4 SMM)
